Unmarked numbers belong to inactive results. Records with an inconclusive call do not appear. Active and inactive are the calls of the source. Unless noted, the call rests on the fitted dose curve; in most records, active means well fitted curve in the direction sought with a large enough effect in the repeat runs; inconclusive means weak or mixed curves; inactive means no such curve, though single readings can be large; an effect the other way counts as inactive or inconclusive.

The target in experiment [1] is Progesterone receptor (Homo sapiens) (UniProt P06401). Description: qHTS assay to identify small molecule agonists of the progesterone receptor (PR) signaling pathway (AID 1346784; calls by dose curve; further: nearly all actives have a fitted effect of over 30% in size). A digest of the protocol:
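Agonist qHTS: compounds pinned onto 3,000 PR-UAS-bla HEK 293T cells per well in charcoal-stripped serum medium, 16hr at 37C, then beta-lactamase activity measured by LiveBLAzer FRET fluorescence after 2 hours at room temperature.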
Background: qHTS replaces the single test concentration by a dilution series.

Experiment [2] shares this target. The experiment in a line: qHTS assay to identify small molecule antagonists of the progesterone receptor (PR) signaling pathway (AID 1346795; active means well fitted inhibition curve with a large enough effect in the signal ratio in the repeat runs, not every such curve was filed as active; the % refers to the signal ratio). The method, boiled down: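 Antagonist mode with agonist R5020 at 1 nM final and 16 hr incubation at 37C. Reporter was beta-lactamase driven by UAS in HEK293T (PR-UAS-bla), 2% charcoal-stripped serum; signal from LiveBLAzer FRET substrate, 2 hr at room temperature.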

Experiment [3] is described as follows: qHTS assay to identify small molecule antagonists of the progesterone receptor (PR) signaling pathway - cell viability counter screen (AID 1346798). Further: series mostly up to about 92 µM; nearly all actives have a fitted effect of over 50% in size. The method, boiled down: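 Cytotoxicity read as CellTiter-Glo luminescence (30 min, room temperature) in the same wells as the beta-lactamase readout. HEK293T PR-UAS-bla cells in charcoal-stripped 2% FBS received compound and R5020, then 16 h at 37C, 5% CO2.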

Experiment [4] in a line: qHTS assay to identify small molecule antagonists of the TGF-beta/Smad signaling pathway - cell viability counter screen (AID 1346824). Further: nearly all actives have a fitted effect of over 50% in size. The method, boiled down: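 SBE-bla HEK 293T cells were plated overnight at 37 C, then given compounds in DMSO plus TGF-beta1 (added as 0.25 ng/mL solution) for 5 hr. After the bla read, CellTiter-Glo was added to the same wells and luminescence read after 30 min at room temperature.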

A short description of experiment [5]: qHTS assay to identify small molecule agonists of the TGF-beta/Smad signaling pathway - cell viability counter screen (AID 1346829). Further: top concentration of the series differs between compounds; nearly all actives have a fitted effect of over 45% in size. A digest of the protocol: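 After overnight seating at 37 C and 5% CO2, reporter cells got compounds for 5 hr and FRET substrate for 2 hr; cell viability then came from CellTiter-Glo luminescence.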
Experiment [6] can be described thus: qHTS assay to identify small molecule agonists of the TGF-beta/Smad signaling pathway (AID 1346859; active means well fitted activation curve with a large enough effect in the signal ratio in the repeat runs, not every such curve was filed as active; the % refers to the signal ratio; further: series mostly up to about 77 µM). A digest of the protocol:
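Fluorescence (ex 405 nm; em 460 and 530 nm) was read 2 h after LiveBLAzer FRET substrate at RT. The preceding compound treatment of overnight-plated SBE-bla HEK293T cells lasted 5 h at 37 C.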

Experiment [7] deals with Thyrotropin-releasing hormone receptor (Homo sapiens) (UniProt P34981). Description: qHTS assay to identify small molecule antagonists of the thyrotropin-releasing hormone receptor (TRHR) signaling pathway (AID 1346877; active means well fitted inhibition curve with a large enough effect in the repeat runs, not every such curve was filed as active; further: series mostly up to about 51 µM). A digest of the protocol:
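In this cell-based calcium flux format, HEK293 cells expressing TRHR received test compound for 5 min before the agonist TRH (1 nM final). Dye loading lasted 2 h at 37 °C.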

Experiment [8] has the same target. The experiment in a line: qHTS assay to identify small molecule agonists of the thyrotropin-releasing hormone receptor (TRHR) signaling pathway (AID 1346891; calls by dose curve; further: series mostly up to about 58 µM). The method, boiled down:
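Agonist-mode intracellular calcium readout: kinetic fluorescence over 3 min at 1 s intervals after compound addition to TRHR-HEK293 cells (18 h seeded, 2 h dye-loaded at 37 C). Fifteen concentrations, triplicates.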

A short description of experiment [9]: Human pregnane X receptor (PXR) small molecule agonists, qHTS cell viability counter screen (AID 1346977). Further: nearly all actives have a fitted effect of over 50% in size. A digest of the protocol:
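Same-well viability read: CellTiter-Fluor added after 23 hr compound exposure, fluorescence measured 1 hr later. Cells were PXR-Luc HepG2 seeded at 2,000/well in 5% charcoal-stripped FBS medium, rested 5 hr before dosing at 37 C.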

A short description of experiment [10]: Caspase-3/7 induction in HepG2 cells by small molecules, qHTS assay (AID 1346978). Further: nearly all actives have a fitted effect of over 15% in size. The method, boiled down:
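Wild-type HepG2 cells (2,000/well) were settled 5 h at 37 C, 5% CO2, then exposed to compounds in DMSO for 17 h. Caspase-3/7 activity was read by luminescence 30 min after adding Caspase-Glo 3/7 reagent at room temperature.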

Experiment [11] can be described thus: Caspase-3/7 induction in CHO-K1 cells by small molecules, qHTS cell viability counter screen (AID 1346979). Further: nearly all actives have a fitted effect of over 35% in size. A digest of the protocol:
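Cytotoxicity counter screen: CellTiter-Fluor added to compound-treated wild-type CHO-K1 cells at 16 h (37C, 5% CO2), fluorescence measured 1 h later; same wells as caspase-3/7 measurement.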

Experiment [12] in a line: Caspase-3/7 induction in HepG2 cells by small molecules, qHTS cell viability counter screen (AID 1346981). Further: series mostly up to about 92 µM; nearly all actives have a fitted effect of over 30% in size. A digest of the protocol:
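Counter screen for cytotoxicity: HepG2 exposed 16 hr to compounds, then CellTiter-Fluor viability signal (fluorescence, 1 hr reagent incubation).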

Experiment [13] is described as follows: Caspase-3/7 induction in CHO-K1 cells by small molecules, qHTS assay (AID 1346980). Further: nearly all actives have a fitted effect of over 15% in size. A digest of the protocol:
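Wild-type cells were seeded at 1,500 per well and settled 5 hr at 37 C, 5% CO2, then exposed to DMSO-dissolved compounds for 17 hr. Caspase-Glo 3/7 reagent was added, and luminescence was read after 30min at room temperature.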

For experiment [14], the target named is Nuclear receptor subfamily 1 group I member 2 (Homo sapiens) (UniProt O75469). The experiment in a line: Human pregnane X receptor (PXR) small molecule agonists, qHTS assay (AID 1346982). Further: nearly all actives have a fitted effect of over 35% in size. A digest of the protocol:
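Luminescence (ONE-Glo, 30 min RT) after 24 hr compound exposure of PXR-Luc HepG2 cells; cells rested 5 hr post-plating in 5% charcoal-stripped FBS medium.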

Experiment [15] concerns the target Cytochrome P450 2D6 (Homo sapiens) (UniProt P10635). Description: Cytochrome P450 Family 2 Subfamily D Member 6 (CYP2D6) small molecule antagonists: luciferase reporter qHTS assay (AID 1671196). Further: nearly all actives have a fitted effect of over 50% in size. Further: potency means the concentration at half of the fitted maximal effect. On activity change, negative = inhibition: series mostly up to about 120 µM. The method, boiled down:
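Inhibition of CYP2D6 was gauged by loss of luminescence, since light produced tracks the luciferin generated from a proluciferin substrate. A 10 min room-temperature preincubation preceded 1 h NADPH-supported turnover.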
In general terms: A reporter such as luciferase makes a cellular process visible.

The target in experiment [16] is Cytochrome P450 2C19 (Homo sapiens) (UniProt P33261). Description: Cytochrome P450 Family 2 Subfamily C Member 19 (CYP2C19) small molecule antagonists: luciferase reporter qHTS assay (AID 1671197). Further: nearly all actives have a fitted effect of over 65% in size. Further: potency means the concentration at half of the fitted maximal effect. On activity change, negative = inhibition: series mostly up to about 120 µM. The method, boiled down:
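Inhibition of CYP2C19 was scored from loss of luminescence in a P450-Glo proluciferin substrate assay, NADPH-started and run 1 h at 37C, with ketoconazole as positive control.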

Experiment [17] is described as follows: qHTS assay to identify small molecule agonists of the progesterone receptor (PR) signaling pathway - cell viability counter screen (AID 1346799; calls by dose curve; further: nearly all actives have a fitted effect of over 45% in size). The method, boiled down:
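Cytotoxicity measured by CellTiter-Glo luminescence (30 min, RT) in the same wells as the PR beta-lactamase agonist read. Those HEK293T cells had 16 h compound treatment at 37 C in 2% charcoal-stripped FBS medium.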

Experiment [18] has as its target Nuclear receptor subfamily 1 group I member 2 (Rattus norvegicus) (UniProt Q9R1A7). The experiment in a line: Rat pregnane X receptor (rPXR) activation by small molecules, qHTS assay (AID 1346983). Further: nearly all actives have a fitted effect of over 20% in size. To be noted: rPXR luciferase reporter cells, One-Glo luminescence, 24 h; max activation: active compounds read high. The method, boiled down:
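Cell-based rPXR luciferase reporter assay, 2,000 cells per well, rested 5hr at 37 C before compound addition in DMSO, then 24 hr at 37 C. One-Glo reagent was added and luminescence read after 30 min at room temperature.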

The target of experiment [19] is Nuclear receptor subfamily 1 group I member 2 (Homo sapiens) (UniProt O75469). Description: CYP3A4 induction through human pregnane X receptor (PXR) by small molecules, qHTS assay (AID 1346984). Further: nearly all actives have a fitted effect of over 40% in size. The method, boiled down: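 DPX-2 reporter cells; 24h cpd, 37C; Luciferin-IPA 3uM final x3h; One-Glo 30 min RT; lumi read.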
Experiment [20] has the same target. Description: Human pregnane X receptor (PXR) activation by small molecules, qHTS assay (AID 1346985). Further: nearly all actives have a fitted effect of over 40% in size. The method, boiled down:
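DPX-2 cells (HepG2 co-transfected with a PXR response element and a CYP3A4-promoter luciferase construct) were seeded at 2,000 per well, rested 5 hr at 37C, then exposed to DMSO-dissolved compounds for 24 hr. Activation was read as luciferase luminescence.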
On the % scale 0 is the no-effect control and ±100 the full control effect.

Progesterone receptor (Homo sapiens), sequence (P06401 whole entry, looked up): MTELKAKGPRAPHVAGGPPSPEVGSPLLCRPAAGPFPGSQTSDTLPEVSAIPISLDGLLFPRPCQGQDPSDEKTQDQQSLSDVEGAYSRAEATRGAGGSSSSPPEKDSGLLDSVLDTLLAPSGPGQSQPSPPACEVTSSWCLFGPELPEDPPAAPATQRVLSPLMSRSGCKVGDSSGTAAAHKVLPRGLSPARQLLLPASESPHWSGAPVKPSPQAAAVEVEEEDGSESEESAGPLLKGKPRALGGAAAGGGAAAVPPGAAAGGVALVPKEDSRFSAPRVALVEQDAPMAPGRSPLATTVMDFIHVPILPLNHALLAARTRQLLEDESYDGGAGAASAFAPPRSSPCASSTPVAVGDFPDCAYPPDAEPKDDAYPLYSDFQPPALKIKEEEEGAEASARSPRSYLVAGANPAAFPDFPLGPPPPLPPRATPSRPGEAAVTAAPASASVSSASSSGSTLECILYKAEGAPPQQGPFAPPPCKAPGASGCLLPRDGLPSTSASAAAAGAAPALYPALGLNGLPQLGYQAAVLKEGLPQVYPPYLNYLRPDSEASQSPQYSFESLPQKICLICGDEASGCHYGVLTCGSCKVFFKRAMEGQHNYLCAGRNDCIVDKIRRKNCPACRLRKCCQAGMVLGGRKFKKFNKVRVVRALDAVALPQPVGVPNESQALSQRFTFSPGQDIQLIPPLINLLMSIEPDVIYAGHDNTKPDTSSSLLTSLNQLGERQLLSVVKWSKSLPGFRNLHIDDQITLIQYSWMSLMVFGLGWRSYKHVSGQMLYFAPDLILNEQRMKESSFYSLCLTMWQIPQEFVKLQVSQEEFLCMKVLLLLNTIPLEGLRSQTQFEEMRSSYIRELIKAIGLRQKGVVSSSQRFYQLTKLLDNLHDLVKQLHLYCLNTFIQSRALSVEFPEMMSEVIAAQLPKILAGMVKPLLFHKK
Cytochrome P450 2C19 (Homo sapiens), sequence (P33261 whole entry, looked up): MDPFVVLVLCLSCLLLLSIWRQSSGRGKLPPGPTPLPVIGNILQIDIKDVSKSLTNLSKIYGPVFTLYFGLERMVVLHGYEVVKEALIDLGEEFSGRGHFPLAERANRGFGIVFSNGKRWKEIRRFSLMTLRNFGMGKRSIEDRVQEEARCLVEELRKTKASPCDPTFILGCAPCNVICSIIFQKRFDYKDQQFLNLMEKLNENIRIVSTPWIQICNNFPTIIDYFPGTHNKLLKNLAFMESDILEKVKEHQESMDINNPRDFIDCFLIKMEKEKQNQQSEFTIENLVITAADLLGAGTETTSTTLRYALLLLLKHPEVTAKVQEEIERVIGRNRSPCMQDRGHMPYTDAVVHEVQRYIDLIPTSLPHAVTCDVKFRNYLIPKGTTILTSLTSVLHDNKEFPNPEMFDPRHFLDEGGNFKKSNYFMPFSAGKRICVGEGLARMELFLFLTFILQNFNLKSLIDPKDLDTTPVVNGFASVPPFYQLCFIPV
Thyrotropin-releasing hormone receptor (Homo sapiens), sequence (P34981 whole entry, looked up): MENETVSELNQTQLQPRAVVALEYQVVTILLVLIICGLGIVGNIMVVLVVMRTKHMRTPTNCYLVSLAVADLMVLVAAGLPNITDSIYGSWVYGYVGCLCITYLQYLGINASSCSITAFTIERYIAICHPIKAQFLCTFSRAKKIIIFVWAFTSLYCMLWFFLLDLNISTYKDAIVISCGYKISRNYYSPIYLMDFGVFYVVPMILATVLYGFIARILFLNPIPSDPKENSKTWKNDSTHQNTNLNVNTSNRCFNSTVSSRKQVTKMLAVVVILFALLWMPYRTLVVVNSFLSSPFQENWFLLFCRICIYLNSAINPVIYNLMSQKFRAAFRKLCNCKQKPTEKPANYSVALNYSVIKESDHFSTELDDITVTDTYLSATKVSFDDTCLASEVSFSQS
Cytochrome P450 2D6 (Homo sapiens), sequence (P10635 whole entry, looked up): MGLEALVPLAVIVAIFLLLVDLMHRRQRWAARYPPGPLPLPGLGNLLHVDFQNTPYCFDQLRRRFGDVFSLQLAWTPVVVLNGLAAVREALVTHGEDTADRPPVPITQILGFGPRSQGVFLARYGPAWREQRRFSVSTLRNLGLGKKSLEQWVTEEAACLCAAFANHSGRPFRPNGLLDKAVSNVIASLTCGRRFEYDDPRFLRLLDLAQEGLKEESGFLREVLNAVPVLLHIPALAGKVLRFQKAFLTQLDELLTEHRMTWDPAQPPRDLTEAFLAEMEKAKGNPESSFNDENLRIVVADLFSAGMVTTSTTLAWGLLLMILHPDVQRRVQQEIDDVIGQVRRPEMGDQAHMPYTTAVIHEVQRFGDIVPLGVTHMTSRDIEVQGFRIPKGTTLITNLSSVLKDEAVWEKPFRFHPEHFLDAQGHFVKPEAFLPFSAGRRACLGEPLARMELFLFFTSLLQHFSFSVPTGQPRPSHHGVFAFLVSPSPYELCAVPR
Nuclear receptor subfamily 1 group I member 2 (Homo sapiens), sequence (O75469 whole entry, looked up): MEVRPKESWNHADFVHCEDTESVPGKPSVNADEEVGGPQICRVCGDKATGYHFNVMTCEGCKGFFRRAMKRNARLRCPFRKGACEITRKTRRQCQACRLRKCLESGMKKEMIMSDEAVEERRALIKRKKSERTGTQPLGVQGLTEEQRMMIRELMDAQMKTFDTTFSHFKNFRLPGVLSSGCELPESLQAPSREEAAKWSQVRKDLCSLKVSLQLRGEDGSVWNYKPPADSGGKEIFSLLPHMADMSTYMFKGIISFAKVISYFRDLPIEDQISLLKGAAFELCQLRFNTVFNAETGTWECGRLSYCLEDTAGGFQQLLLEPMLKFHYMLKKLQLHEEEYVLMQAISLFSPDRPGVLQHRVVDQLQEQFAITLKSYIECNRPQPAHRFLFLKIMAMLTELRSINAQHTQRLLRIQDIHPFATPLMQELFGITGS
Nuclear receptor subfamily 1 group I member 2 (Rattus norvegicus), sequence (Q9R1A7 whole entry, looked up): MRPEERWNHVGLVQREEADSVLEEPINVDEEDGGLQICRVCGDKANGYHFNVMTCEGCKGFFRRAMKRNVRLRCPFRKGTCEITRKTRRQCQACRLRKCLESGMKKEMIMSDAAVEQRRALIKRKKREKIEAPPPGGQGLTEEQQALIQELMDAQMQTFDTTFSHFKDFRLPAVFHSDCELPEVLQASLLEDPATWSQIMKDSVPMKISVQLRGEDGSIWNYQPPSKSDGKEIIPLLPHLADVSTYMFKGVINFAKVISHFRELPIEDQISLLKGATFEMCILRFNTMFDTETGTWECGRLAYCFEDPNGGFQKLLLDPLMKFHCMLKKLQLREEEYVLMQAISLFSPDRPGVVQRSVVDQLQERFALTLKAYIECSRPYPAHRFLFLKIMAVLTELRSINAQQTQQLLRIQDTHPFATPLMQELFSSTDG

Consider `C[C@H]1C[C@H]2[C@@H]3CCC4=CC(=O)C=C[C@]4(C)[C@H]3C(=O)C[C@]2(C)[C@@]1(O)C(=O)CO`, for which the Potency result in [1], in [2], in experiment [3], in [8], in experiment [9] and in [11] was “inactive” in each case. Besides, the Potency entry in [12] is “inactive”. For the same compound, the compound was called inactive in experiment [4], in experiment [5], in [6], in experiment [7] and in [10].
Regarding `C=CCOCC(O)CO` (stereo not given), the Potency entry in experiment [1], in experiment [2], in experiment [3], in experiment [8], in experiment [9] and in [11] was “inactive” throughout. Moreover, the Potency entry in experiment [12], in experiment [14], in [15] and in [16] was “inactive” in each case. For the same compound, the outcome in [4], in [5], in experiment [6], in [7], in [10] and in experiment [13] was inactive.
With `CN1CCN(c2cc3c(nn2)Oc2ccccc2N3C)CC1`, the activation in experiment [1] is 0.134% [at 19 µM]; in experiment [6] it was 3.68% [at 15.8 µM]. Moreover, in [2], the activity change, negative = inhibition is 15.6% [at 18.9 µM]. The activity change, negative = cytotoxicity in experiment [3] was -18% [at 18.9 µM]; in experiment [17], -4.66% [at 19 µM]; in experiment [5] it was 19.9% [at 15.8 µM]; in [9] it was 8.08% [at 19 µM]; in experiment [11], 3.04% [at 19 µM]; in [12] it was -0.441% [at 19 µM]. Further, the viability change, negative = cytotoxic in [4] is 1.43% [at 15.8 µM]. For the same compound, the caspase-3/7 activation in experiment [13] was -3.65% [at 19 µM]. In addition, the max activation in experiment [18] was 8.97%. For the same compound, the Potency entry in [19], in [20] and in experiment [16] was “inactive” each time.
In the case of `CC[N+](CC)(CC(=O)Nc1c(C)cccc1C)Cc1ccccc1` (tested in a mixture with another compound), the Potency entry in [1], in [2], in experiment [3], in [17], in experiment [9] and in experiment [11] was “inactive” throughout. For the same compound, the Potency entry in experiment [12] is “inactive”. Also, the outcome in experiment [4], in [5], in experiment [6], in [10] and in experiment [13] was inactive. The Potency is 0.0262 µM (active) in experiment [15] and 52.3 µM (active) in experiment [16].
Turning to `NS(=O)(=O)Cc1noc2ccccc12`, the Potency entry in experiment [1], in experiment [2], in experiment [3], in experiment [17], in experiment [9] and in [11] was “inactive” throughout. Moreover, the Potency entry in experiment [12] and in experiment [16] was “inactive” throughout. The compound was classed as inactive in experiment [4], in experiment [5], in experiment [6], in experiment [10] and in experiment [13]. For the same compound, the max activation in experiment [18] was -2.52%.
For the compound `CCCn1cc[n+](C)c1C`, the Potency entry in experiment [1], in experiment [2], in experiment [3], in [9], in experiment [11] and in experiment [12] was “inactive” each time. Further, the Potency entry in experiment [14], in experiment [15] and in experiment [16] was “inactive” throughout. Also, the compound was classed as inactive in experiment [4], in experiment [5], in experiment [6], in [10] and in experiment [13].
In the case of `C=C(C)C(=O)OCC(O)CO` (stereo not given), the Potency result in [1], in [2], in experiment [3], in experiment [8], in experiment [9] and in experiment [11] was “inactive” throughout. Further, the Potency result in experiment [12], in experiment [14] and in experiment [15] was “inactive” each time. For the same compound, the call in experiment [4], in experiment [5], in [6], in experiment [7] and in experiment [13] was inactive.
For `CCN(CC#N)c1cccc(C)c1`, the Potency entry in [1], in experiment [2], in experiment [3], in [17], in [9] and in [11] was “inactive” throughout. For the same compound, the Potency entry in experiment [12] was “inactive”. In addition, the compound was called inactive in experiment [4], in [5], in experiment [6], in experiment [10] and in [13]. The Potency in experiment [16] is 71 µM (active).
Consider `CCOC(=O)COC(=O)c1ccccc1C(=O)OCC`, for which the Potency result in experiment [1], in experiment [2], in experiment [3], in experiment [17], in experiment [9] and in experiment [12] was “inactive” throughout. The Potency result in [14] and in [15] was “inactive” each time. Moreover, the call in experiment [4], in [5], in experiment [7], in [10] and in experiment [13] was inactive.

These data come from PubChem BioAssay (Tox21).
